Measured values: ChEMBL document CHEMBL3988442, “University of Dundee, Small-Polar-MMV Screening Library” (2021)
About 13,000 (27%) of roughly 48,000 compounds showed an effect of 50% or more. The list shows a part of the results.

tested on: Wolbachia pipientis; experiment: Anti-Wolbachia Cell-Based Screen; assay type: functional; parameters: scale not given: in the data most compounds retested in dose-response had high values; details: 5 µM

| SMILES | Percent Effect [%] |
| --- | --- |
| CCc1ncnc2c1CCN(C(=O)c1ccncc1F)CC2.O=C(O)C(F)(F)F | 6.56 |
| CCN(Cc1cnn(C)c1)C(=O)c1cc2ccccc2c(=O)[nH]1 | 2.375 |
| O=C(CCc1ccco1)Nc1ccc(Br)cn1 | -1.221 |
| Cc1ccc(C(=O)NCC(O)CN2CCCC2=O)c(C)c1 (centres undefined) | -3.657 |
| Cc1ccccc1CCCN(C)S(C)(=O)=O | 5.397 |
| O=C(CCCNC(=O)C1CC1)Nc1cnn(-c2ccccc2Cl)c1 | 2.837 |
| COc1c(F)cc(-c2cccc3c2OC(CN)C3)cc1F (centres undefined) | 6.268 |
| CCc1cnc(NCC(c2cccnc2)N2CCOCC2)nc1 (centres undefined) | 1.67 |
| COCC1CN(Cc2ccc(OC)cc2)S(=O)(=O)c2cnccc2O1 (centres undefined) | 99.8 |
| O=C(c1n[nH]c2c1CCC2)N1CCCC1c1nc(-c2ccccn2)no1 (centres undefined) | 14.67 |
| CC1(C)CC(CN2CCC3(CCC(=O)N(C4CCC4)C3)CC2)CCO1 (centres undefined) | -1.352 |
| Cn1cc(-c2cnc(N3CCOCC3)nc2)cc1C(=O)O | -1.361 |
| Cc1n[nH]c(C)c1CN1CC[C@@H]2[C@@H](CCC(=O)N2CCc2c[nH]cn2)C1 | -6.371 |
| NC(=O)c1csc(C(=O)N2CCCC(n3cccn3)C2)c1 (centres undefined) | 118.9 |
| Cc1cc(C)n(CCC(=O)N2CCCC(n3cncn3)C2)n1 (centres undefined) | -3.067 |
| CS(=O)(=O)N1CC[C@H]2[C@H](C[C@@H](Cn3cncn3)N2CC2CC2)C1.O=C(O)C(F)(F)F | -10.6 |
| CCC1=N[C@@]2(CC[C@@H]3CN(Cc4ccc(F)cc4)C[C@@H]32)C(=O)N1C.O=C(O)C(F)(F)F | 103.7 |
| CCOc1ccccc1N(C)C(=O)c1ccc(Cl)cn1 | -0.6778 |
| CCc1nc(C)c(CN2CCN(c3ncnc4scc(C)c34)CC2)[nH]1 | -4.164 |
| CCC(CC(=O)NS(=O)(=O)C(C)C)c1ccccc1 (centres undefined) | 10.71 |
| O=C(O)C(F)(F)F.O=c1cccnn1CC1CN(CC2CCCC2)Cc2nccn2C1 (centres undefined) | 100.1 |
| Cc1cccc(C(=O)NCc2ccc(CS(N)(=O)=O)cc2)n1 | 93.95 |
| C[S+]([O-])c1nncn1CC(=O)c1ccc(Br)cc1 (centres undefined) | -5.183 |
| Cc1nc(CC(=O)N2CCC[C@H]2c2nc(C(C)C)no2)cs1 | -12.82 |
| Cn1nc(Cn2cccn2)c2c1CN(C1CCOC1)C2.O=C(O)C(F)(F)F (centres undefined) | -10.84 |
| Cn1cc(CNC2CCc3c(ccc(=O)n3Cc3ccncc3)C2)cn1.O=C(O)C(F)(F)F.O=C(O)C(F)(F)F (centres undefined) | 101.4 |

| SMILES | Percent Effect [%] |
| --- | --- |
| O=C(Cn1cc(C(=O)O)ccc1=O)NCc1ccc(F)cc1Cl | 11.66 |
| CCc1cc(NC(C)(C)C)nc(N2CCOCC2)n1 | -8.862 |
| COCCN(C/C=C/c1ccccc1)Cc1[nH]cnc1C | 0.6053 |
| COc1ccc(C2CCCN2c2ccc(C#N)cn2)c(OC)c1 (centres undefined) | 3.649 |
| CN1CCN(S(C)(=O)=O)c2ccc(F)cc21 | -0.158 |
| CCc1nc(C2CCCN2CCc2ccccn2)no1 (centres undefined) | 17.85 |
| Fc1ccc(OCCCNC2=NCCCN2)cc1.I | 81.36 |
| CC(C)OCc1ncn2c1CN(CCO)CCC2.O=C(O)C(F)(F)F | -4.222 |
| CCOCC(=O)NCCc1nc(C2CC2)cc(C(F)(F)F)n1 | 130.2 |
| Cc1n[nH]c(C)c1C1COCCN1C(=O)c1ccccc1 (centres undefined) | 5.535 |
| Cc1cc(CN2C[C@@H]3CN(C(=O)c4cccn4C)CCO[C@@H]3C2)no1.O=C(O)C(F)(F)F | 9.61 |
| COc1ccccc1[C@@H]1CN(Cc2cnn(C)c2C)C[C@H]1C(=O)O | -12.3 |
| CN1CCC2(CCCN(C(=O)c3cncn3C)C2)CC1.O=C(O)C(F)(F)F | -6.177 |
| O=c1ccc2c([nH]1)CCN(S(=O)(=O)c1ccc3c(c1)CCCC3)C2 | -15.49 |
| CN(C)C(=O)NCC(=O)N(C)Cc1cc(-c2ccccc2)no1 | 2.31 |
| CN(C(=O)CSc1ncc[nH]1)c1ccccc1 | 93.6 |
| CC(C)c1nc(CN(C)Cc2ncccc2C(=O)O)cs1 | -6.183 |
| Cn1cc(CCNC(=O)C2(c3cccc(Cl)c3)CC2)cn1 | 11.84 |
| O=C(O)C(F)(F)F.O=C1CO[C@@H]2CN(C3CCOCC3)C[C@H]2N1Cc1cccc(F)c1 | 2.353 |
| COCC(O)CN1CCC(=O)N(Cc2ccccc2)Cc2ccccc21 (centres undefined) | 97.49 |
| Cc1nc(CCCNC(=O)Nc2cc(F)cc(F)c2)n[nH]1 | 105.8 |
| Cc1ccc(-c2nc(CNS(=O)(=O)N(C)C)[nH]c2-c2ccccn2)cc1 | 19.45 |
| CN1CCOC[C@H]1c1nc(-c2cccnc2)c[nH]1 | -3.029 |
| O=C(NCC1CC(=O)N(CCc2ccccc2)C1)c1ccon1 (centres undefined) | 4.92 |
| Fc1cccc(-c2nnn3c2COC(CNCc2nccs2)C3)c1.O=C(O)C(F)(F)F (centres undefined) | -16.9 |
| CC(C(=O)NC1CC1)n1nc(-c2cccs2)cc(N)c1=O (centres undefined) | 130.1 |

| SMILES | Percent Effect [%] |
| --- | --- |
| O=C(O)C(F)(F)F.O=C([C@H]1CC[C@@H]2[C@@H](CCN2Cc2ccsc2)O1)N1CCOCC1 | -4.642 |
| O=C(NCCOc1ccc2c(c1)OCO2)C1CC(=O)N(CC2CC2)C1 (centres undefined) | 4.084 |
| CCNC(=O)N1CC[C@H]2CC(=O)N(CC(N)=O)CC[C@H]2C1 | 1.469 |
| Cl.O=C1NCCCCC1NCc1csc(-c2ccc(F)cc2)n1 (centres undefined) | -5.681 |
| O=C(NCc1ccccc1CN1CCC(O)CC1)Nc1ccncc1 | -8.548 |
| CNC(=O)[C@H]1C[C@@H]2CN(C(=O)c3ccncc3)C[C@@H]2N1S(C)(=O)=O.O=C(O)C(F)(F)F | 89.45 |
| CO[C@H]1CC[C@H]2[C@H]1OCCN2C(=O)CC1=CCCCC1 | 98.05 |
| CC(C)n1nnc2c(sc3nc(N4CCOCC4)c4c(c32)CCC4)c1=O | 121.1 |
| Cn1ccnc1CN1CCOC[C@H]1c1nc(C(C)(C)C)co1 | -3.783 |
| CC(C)Cn1cnnc1C1CCCN1C(=O)OC(C)(C)C (centres undefined) | 4.117 |
| Cc1cnn(CCC(=O)NCc2ccc(N(C)C)c(C)c2)c1 | 4.786 |
| CC(C)c1nc(C2CCCN(C(=O)c3nccn4ccnc34)C2)no1 (centres undefined) | 101.8 |
| CC(C)OCCC(=O)Nc1ncn(CC(=O)N2CCCCCC2)n1 | -17.71 |
| Cc1cc(C(=O)N2CCN(Cn3cc(Cl)cn3)CC2)c(C)o1 | 0.3754 |
| O=C(O)c1cccnc1CN(Cc1ccsc1)C1CC1 | -4.109 |
| CC(C)(O)CSCCNC(=O)c1cc(F)ccc1F | 5.192 |
| CCc1cnc(N2CC3(CCN(S(=O)(=O)C4CC4)C3)C2)nc1 | -6.098 |
| Cc1cnn(CCNCc2ccc(OCC(N)=O)cc2)c1 | -9.498 |
| O=C(NCC1(O)CCc2ccccc2C1)c1cccs1 (centres undefined) | -6.747 |
| COCC(=O)N1CCN2C(=O)OC[C@H]2C1 | -11.81 |
| CC(C)c1nc(C2CCCN2CC(=O)Nc2ccc(Cl)cn2)no1 (centres undefined) | -4.076 |
| Cc1nc(C2CCCN(C(=O)c3sc(C)nc3C)C2)no1 (centres undefined) | -10.94 |
| CCOc1ccccc1OC1CCN(C(=O)c2cc[nH]n2)CC1 | -11.18 |
| COc1ccc(CNC(=O)NC2CCN(c3ccccc3)C2=O)cc1 (centres undefined) | -1.645 |
| CC(=O)N1CCN(C(=O)C(C)Nc2ccc3ncsc3c2)CC1 (centres undefined) | -9.61 |
| CN(Cc1ccsc1)Cc1ccc(C2CCCCO2)o1 (centres undefined) | 10.63 |

| SMILES | Percent Effect [%] |
| --- | --- |
| CCCn1cc(Cl)c(C(=O)N2C[C@@H](O)[C@H](NC(C)=O)C2)n1 | 135.9 |
| CNc1cncc(C2CCCN2Cc2ccccc2OCC(=O)O)n1 (centres undefined) | -10.59 |
| Cc1nc(-c2c(-c3ccccc3)ncn2CCCN2CCOCC2)c[nH]1 | -4.456 |
| COc1ccccc1C(=O)NCC(c1cccn1C)N1CCOCC1 (centres undefined) | 102.1 |
| COc1ccccc1C(=O)N1CC(=O)N(CC(C)C)CC(O)C1 (centres undefined) | 116.8 |
| Cc1ocnc1C(=O)N1CCN(C(=O)CC(C)C)[C@@H]2CS(=O)(=O)C[C@@H]21 | -7.127 |
| Cn1cccc1C(=O)NCc1cn2c(n1)CN(CC1CCOC1)CC2 (centres undefined) | -25.14 |
| O=C(NCCn1ccnc1)N1CCCN(Cc2cccs2)CC1 | 115.6 |
| COCc1nccc(C2CCCN(Cc3ccc(SC)cc3)C2)n1 (centres undefined) | -16.87 |
| O=C(N1CCc2ccccc2CC1)C1(O)Cc2ccccc2C1 | 1.099 |
| CO[C@@H]1CC[C@H]2[C@H]1OCCN2S(=O)(=O)C1CC1 | 111.8 |
| Cc1noc(C)c1CNC(=O)c1ccc(NC2CC2)nc1 | 4.161 |
| O=C(O)C(F)(F)F.O=C([C@@H]1CC[C@@H]2[C@@H](CCN2Cc2cccc(F)c2)O1)N1CCCCO1 | -25.86 |
| CC(C)(C)OCC1CN(CC2CC2)S(=O)(=O)c2cnccc2O1 (centres undefined) | 96.42 |
| CCC(CNC(=O)Nc1cnn(CC)c1)N1CCc2ccccc2C1 (centres undefined) | 115.3 |
| Cc1ccc(Cc2cnc(C3CCNCC3)cn2)cc1.Cl | 94.42 |
| CN(C(=O)C1CSCN1S(=O)(=O)c1ccc(F)cc1)C1CC1 (centres undefined) | 5.468 |
| CCCC1CCN(C(=O)c2coc(COc3ccc(OC)cc3)n2)C1 (centres undefined) | 13.18 |
| CN1C[C@@H](C(=O)N2CCCOCC2)[C@@]2(CCc3ccccc3C(=O)N2)C1 | -5.089 |
| CN(C)CC1CCCCN1C(=O)c1ccc(N2CCOCC2)cc1 (centres undefined) | 108.2 |
| Cc1ccc(C(=O)N2CCO[C@H]3[C@H](OCc4ccccn4)CC[C@@H]32)o1.O=C(O)C(F)(F)F | -0.009897 |
| CC(C)N1CCOC(CC(=O)N2CCCN(Cc3ccncc3)CC2)C1 (centres undefined) | 108.1 |
| CC(=O)N1CCC2(C1)c1ccccc1S(=O)(=O)N2C (centres undefined) | 115.8 |
| CNc1cc(C)nc(-c2cc(NCCO)nc3[nH]ccc23)n1 | 88.51 |
| Cn1cccc1C(=O)N1CCCC2(CCN(CCN3CCCC3)C2=O)C1.O=C(O)C(F)(F)F (centres undefined) | -2.422 |
| CCc1noc(CN2CCCN(Cc3cccs3)CC2)n1 | 74.2 |
